Measured values published in the supplement of paper PMC7866885, “A novel bicyclic 2,4-diaminopyrimidine inhibitor of Streptococcus suis dihydrofolate reductase” (PeerJ, 2021).
± gives the standard deviation.

The compounds below were run on Streptococcus suis P1/7 (assay: percent growth relative to DMSO control; higher = less growth inhibition). Conditions: 10 µM; incubation time 18 h.
Procedure: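 CLSI broth microdilution: 5x10^4 CFU of Streptococcus suis (strain P1/7 or HE06) incubated with 10 µM Pathogen Box compound in cation-adjusted Mueller Hinton broth, 37 °C, 5% CO2, 18 h. Growth read as OD600 and expressed as percent of the DMSO-treated control (100%); mean ± SD of three independent experiments.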

SMILES | percent growth [%]
CCN(CC)S(=O)(=O)c1ccc(C(=O)Nc2cc(C)nn2-c2nc(C)c(C)c(=O)[nH]2)cc1 | 3.31 ± 3.3
COc1ccc(Cl)cc1NC(=O)CN(C)C(=O)c1cnn(-c2ccccc2)n1 | 80.3 ± 29
C[C@H](C(N)=O)N1CCCC[C@H]1c1ccc(OCc2cccc(F)c2)cc1 | 63.4 ± 26
CCN(CC)S(=O)(=O)c1ccc(Cl)c(C(=O)Nc2ccc3nc(C)sc3c2)c1 | 138 ± 70
COC(=O)c1c(NC(=O)c2c(F)c(F)c(F)c(F)c2F)sc2c1CCCCC2 | 85.2 ± 3
Cc1cc(C)n2nc(C(=O)Nc3cc(C(F)(F)F)ccc3N3CCOCC3)nc2n1 | 81.4 ± 16
O=C(Nc1ccccc1)c1ccc(-c2cc3ccncc3cc2OC2CCNCC2)s1 | 72.3 ± 8.4
Cc1cnc(N2CCN[C@@H](Cc3ccccc3)C2)nc1Oc1ccc(-n2ccnc2)cc1 | 109 ± 29
CCOc1ccc2cc(-c3nn(CC4CCN(C)CC4)c4ncnc(N)c34)ccc2c1 | 99.3 ± 11
CN1CCN(CCCOc2ncc(Nc3ncc(-c4ccc(C(F)(F)F)c(F)c4)nc3C(N)=O)cn2)CC1 | 97.2 ± 9.4
Cc1noc(C)c1C(=O)N1CCCC(c2[nH]c3c(C)cccc3c2-c2ccncc2)C1 (stereo not given) | 90.5 ± 20
Cc1nnc(NC(=O)c2cn(-c3ccccc3)nc2-c2ccccc2C)o1 | 0.18 ± 0.31
CCN(CC)C(=O)N1CCN(C)CC1 | 91.1 ± 17
COc1ccc(OC(C)C(=O)Nc2ccc(Cl)cc2C)cc1 (stereo not given) | 82.7 ± 6.3
COc1ccc(-c2cnc3ccc(NCc4ccc(S(N)(=O)=O)cc4)nn23)cn1 | 89.2 ± 15
COc1ccc2nccc(NC(=O)C3CCN(CCc4ccc(Cl)cc4)CC3)c2n1 | 28.6 ± 47
CC(=O)N1CCc2cc3nc(C)cc(C)c3cc21 | 91.7 ± 27
c1ccc(Oc2ccc(-c3cc(N4CCOCC4)[nH]n3)cc2)cc1 | 61.7 ± 32
c1ccc(Oc2ccc(-c3cc(CN4CCOCC4)[nH]n3)cc2)cc1 | 95.7 ± 15
Cc1ccc(Oc2ccc(NC(=O)CNc3ccccc3N3CCCC3=O)cc2)cc1 | 104 ± 14

SMILES | percent growth [%]
CCOc1ccc(OCC(=O)Nc2cc(C)cc(C)c2)cc1 | 94.3 ± 16
CCOc1ccc(-c2nc(NC(=O)CS(=O)(=O)c3ccccc3)sc2C)cc1 | 153 ± 100
c1ccc(-c2[nH]c3ccccc3c2C(c2ccccn2)N2CCCC2)cc1 (stereo not given) | 108 ± 23
Cc1cc(NCC(C)C)c2n[nH]c(-c3ccccc3)c2n1 | 122 ± 79
Nc1ccc2ncnc(Nc3ccc(OCc4cccc(F)c4)c(Cl)c3)c2c1 | 81.2 ± 18
COc1cccc(-n2nnnc2S(=O)(=O)Cc2ccccc2)c1 | 64.7 ± 47
OCCc1ccc(Nc2nccc(-c3nnc4ccccn34)n2)cc1 | 88.5 ± 13
CS(=O)(=O)N1CCC(CCn2nc(Cc3cccc4ccccc34)c3c(N)ncnc32)CC1 | 100 ± 38
COc1cccc(OCC(=O)c2ccc(Br)cc2)c1 | 81.9 ± 9.6
COc1cc(NC(=O)Cc2nn(C)c(=O)c3ccccc23)ccc1Cl | 108 ± 46
Clc1cccc(CO[C@H]2CCc3ccccc3[C@@H]2n2ccnn2)c1 | 95.9 ± 18
Cc1ccc(NC(=O)CC2COc3ccccc3O2)cc1Cl (stereo not given) | 95.7 ± 33
Cc1ccc(S(=O)(=O)N2CCN(C(=O)c3cc(-c4ccccc4)[nH]n3)CC2)cc1 | 83.1 ± 19
O=C(c1ccc(NCCO)cc1)C1C[C@H]1c1ccc(Cl)cc1 (stereo not given in full) | 67 ± 24
Cc1cc(C)n(-c2ccc(NC(=O)C3CCN(Cc4cnc(C)s4)CC3)cc2)n1 | 65.6 ± 19
O=C(Nc1nc(-c2ccccn2)cs1)C1CC1c1ccccc1F (stereo not given) | 2.29 ± 3.7
O=C(Nc1ccc(N2CCNCC2)nc1)c1oc(-c2ccccc2)nc1C(F)(F)F | 63.6 ± 18
CCCCOC(=O)Nc1cc2nc(C3CCCCC3)[nH]c2cc1N1CCCC1 | 62.9 ± 63
O=C(Nc1cnc2ccccc2c1)c1cccc(-n2cnnn2)c1 | 106 ± 28
CCOC(=O)c1c(NC(=O)c2c(F)c(F)c(F)c(F)c2F)sc(C(N)=O)c1C | 83.2 ± 22
